From ChEMBL document CHEMBL3988442, “University of Dundee, Small-Polar-MMV Screening Library” (2021)
Hit rate of the full screen: of about 48,000 compounds, about 13,000 (27%) showed an effect of 50% or more. The list shows a part of the results.

Each molecule was assayed on Wolbachia pipientis (assay: Anti-Wolbachia Cell-Based Screen). Conditions: 5 µM.
Type: functional
Design: scale not given: in the data most compounds retested in dose-response had high values

| Compound | Percent Effect |
| --- | --- |
| Cn1ccnc1CN(Cc1ccccn1)Cc1ccccc1Cl.O=C(O)CC(O)(CC(=O)O)C(=O)O | 93.9% |
| CCCc1cc(NCc2noc(COC)n2)n2nccc2n1 | 6.33% |
| CCn1c(C2CCNCC2)nn(CCn2ccc(C)n2)c1=O | 83.74% |
| O=C(CC1CCCC1)NCCNCc1cccc2c1OCCO2 | -15.98% |
| CC(C)CCN(C(=O)c1cccc(NC(N)=O)c1)C1CC1 | -12.61% |
| CSc1[nH]nc(NC(=O)c2cccnc2)c1C#N | 127.6% |
| Cc1nc(C)n(CC2CN(S(C)(=O)=O)Cc3nccn3C2)n1 (stereo not given) | 2.83% |
| CSc1[nH]nc(NC(=O)c2ccncc2)c1C#N | 113.4% |
| CCOCCn1c(=O)n(Cc2ccccc2F)c2cc(C(=O)O)cnc21 | -1.705% |
| COc1c(F)cccc1C(=O)NC(C)c1cnn(C)c1 (stereo not given) | 2.584% |
| CCOc1ccc(NC(=O)c2[nH]c(C)cc2C)cc1CO | -6.246% |
| O=C([C@H]1C[C@@H]2CN(c3ncc(F)cn3)C[C@H]1O2)N1CCCC1 | 104.9% |
| Cc1nc2sccn2c1C(=O)N1CCn2nc(C(=O)NC3CC3)cc2C1 | 8.039% |
| O=C(NCCC(O)c1ccco1)c1ccco1 (stereo not given) | -7.433% |
| COCc1noc(-c2nn(-c3ccc(F)c(F)c3)c3c2CCC3)n1 | -11.94% |
| CN1CCCc2c1nc1c(c2N)CCC1 | 99.68% |
| c1ccc(Cc2nc(C3CC3)nn2-c2ccc3c(c2)OCCO3)nc1 | 5.106% |
| CCN1C[C@H]2CCN(C(=O)Nc3ccccc3C)CC[C@H]2S1(=O)=O | 5.146% |

| Compound | Percent Effect |
| --- | --- |
| C1CCN(CCOC2CCNC2)CC1.Cl.Cl (stereo not given) | -5.434% |
| CC(CNCc1ccc(Cl)c(Cl)c1)Oc1ccccn1.Cl (stereo not given) | 9.6% |
| O=C(NCC1CCN(CCc2ccccc2)C1)c1cc(Cl)c[nH]1 (stereo not given) | 98.65% |
| Cc1nn(C)c(N(C)C)c1CNCc1cccc(CN(C)C(C)C)c1 | 4.552% |
| O=C(O)C(F)(F)F.O=C1COC2(COCCN(Cc3ccsc3)C2)CN1c1ccc(F)cc1 (stereo not given) | 3.467% |
| CCN(Cc1ncc(C(C)(C)C)o1)Cc1ccccc1C | -27.71% |
| CN(Cc1cn2c(n1)CN(CC1CCOC1)CC2)Cc1ccco1.O=C(O)C(F)(F)F.O=C(O)C(F)(F)F (stereo not given) | 11.13% |
| CO[C@@H]1CCN(S(=O)(=O)c2cn(C)cn2)[C@H]1Cc1cnn(C)c1.O=C(O)C(F)(F)F | 2.669% |
| Cc1nc(C)n(C2CCCN(C(=O)c3sccc3C3CC3)C2)n1 (stereo not given) | -8.521% |
| CCc1ccc(C2COCCN2C(=O)Nc2ccc(C(N)=O)c(Cl)c2)o1 (stereo not given) | -0.9462% |
| O=S1(=O)CCC(n2nc(Cc3cccs3)nc2-c2cnccn2)C1 (stereo not given) | -137.3% |
| CCOC(=O)C1(Cc2ccc(Cl)cc2)CCN(Cc2ncc[nH]2)CC1 | -10.72% |
| COCc1ncn2c1CN(S(=O)(=O)c1cccc(F)c1)CC2 | -3.986% |
| Cc1nc(C)n(CC2CCCCN2CCCS(=O)(=O)N(C)C)n1 (stereo not given) | -10.86% |
| Cc1occc1C(=O)N(CCN(C)C)Cc1ccccn1 | -8.298% |
| CCc1nccn1C1CCCN(C(=O)c2cccc3c2OCO3)C1 (stereo not given) | 115.7% |
| Cc1cccc(CN2CCc3c(COCC(=O)N(C)C)nn(C)c3C2)n1.O=C(O)C(F)(F)F.O=C(O)C(F)(F)F | 1.951% |
